“And” between values parts separate entries of the source, which are not always exact repeats. Equal entries are not always repeated. A number with no mark means an inactive call. Records with an inconclusive call do not appear. The source made the active and inactive calls. Unless noted, the call rests on the fitted dose curve; in most records, active means well fitted inhibition curve with a large enough effect; inconclusive means small, poorly fitted or top-dose-only effect; inactive means flat fitted curve, though single readings scatter.
Assays:
[1] = Drug repurposing screens with cells derived from glioblastoma tumor samples (AID 1345199); details: GBM patient neurospheres viability, ATP luminescence, 48 h; further: nearly all actives have a fitted effect of over 40% in size; further: potency means the concentration at half of the fitted maximal effect; on activity, negative = cell killing: on the % scale 0 is the no-effect control and ±100 the full control effect
Procedure, shortened: (§1)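 Primary testing used CD133+ neurospheres from four GBM patients, seven concentrations, 48 h exposure and ATP-based viability; confirmation added three slower-growing patient lines.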

astro = control astrocytes; assay: as above; details: viability, ATP luminescence, 48 h; series mostly up to 45.9 µM
Procedure, shortened: as §1

[2] = target: Nuclear receptor subfamily 1 group I member 2 (Rattus norvegicus) (UniProt Q9R1A7); assay: qHTS assay for small molecule activators of the rat pregnane X receptor (rPXR) signaling pathway (AID 651751; call rule not given here; further: 0% is about no effect); details: rPXR reporter cells, luciferase (One-Glo), 24 h
[3] = qHTS assay for small molecule activators of the human pregnane X receptor (PXR) signaling pathway (AID 720659; call rule not given here; further: 0% is about no effect); details: DPX-2 HepG2 CYP3A4-luciferase, 24 h; series mostly up to 92.3 µM
[4] = at 45.9 µM (top of the series), tumour line B
[5] = at 45.9 µM (top of the series), tumour line D
[6] = at 46.1 µM (top of the series), tumour line C
[7] = at 21.2 µM (top of the series), tumour line B
[8] = at 20 µM (top of the series), tumour line C

Chain of Nuclear receptor subfamily 1 group I member 2 (Rattus norvegicus) (Q9R1A7 whole entry, looked up): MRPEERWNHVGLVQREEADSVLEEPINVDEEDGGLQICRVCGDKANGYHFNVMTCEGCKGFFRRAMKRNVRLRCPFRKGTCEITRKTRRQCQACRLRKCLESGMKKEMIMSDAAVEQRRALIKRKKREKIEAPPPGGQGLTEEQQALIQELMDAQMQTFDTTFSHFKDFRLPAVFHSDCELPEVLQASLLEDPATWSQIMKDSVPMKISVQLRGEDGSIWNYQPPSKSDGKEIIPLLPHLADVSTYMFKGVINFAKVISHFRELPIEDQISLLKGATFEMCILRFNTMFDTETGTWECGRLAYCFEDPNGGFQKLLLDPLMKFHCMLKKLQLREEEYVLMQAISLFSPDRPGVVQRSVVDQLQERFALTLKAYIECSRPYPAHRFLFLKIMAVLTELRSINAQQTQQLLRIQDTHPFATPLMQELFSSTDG

With `O=C(O)C(Cl)(Cl)Cl` the activity, negative = cell killing [1, 4] was -5.78%, the activity, negative = cell killing [1, 5] was 4.24% and the activity, negative = cell killing [1, 6] was 3.74%. For the same compound, the Potency (astro) was “inactive”, the max response [2] was 6.71% and 3.85% and the outcome [3] was “inactive”.
With `CC(C)(C)c1cc(O)ccc1O` the activity, negative = cell killing [1, 5] was -24.6%, the activity, negative = cell killing [1, 6] was 3.11% and the max response [2] was 3.84% and -2.04% and 0.779%.
In the case of `c1ccc(C2(N3CCCC3)CCCCC2)cc1`, the activity, negative = cell killing [1, 6] is reported as -27.4%, the Potency ([1]; tumour line A) is reported as 11.2 µM (active) and the Potency (astro) is reported as “inactive”.
With `CN1[C@@H]2CC[C@H]1CC(OC1c3ccccc3CCc3ccccc31)C2` (stereo partly drawn) the activity, negative = cell killing [1, 7] was -28.8%, the Potency ([1]; tumour line A) was 5.62 µM (active) and the Potency (astro) was “inactive”.
Work on `CCCCCCCCOC(=O)c1ccccc1C(=O)OCCCCCCCC` yielded an activity, negative = cell killing [1, 4] of -18%, an activity, negative = cell killing [1, 5] of 6.99% and an activity, negative = cell killing [1, 6] of -8.6%. The Potency (astro) was “inactive”, the max response [2] was -1.02% and 3.16% and the outcome [3] was “inactive”.
With `C=CC[C@]1(O)CC[C@H]2[C@@H]3CCC4=CCCC[C@@H]4[C@H]3CC[C@@]21C` the activity, negative = cell killing [1, 6] was -3.65%, the Potency ([1]; tumour line A) was 12.6 µM (active) and the Potency (astro) was “inactive”.
`C[C@@H](Cc1ccccc1)N(C)C` gave an activity, negative = cell killing [1, 4] of -4.88%, an activity, negative = cell killing [1, 5] of -10.7% and an activity, negative = cell killing [1, 6] of -6.52%. The Potency (astro) was “inactive”.
In the case of `O=[N+]([O-])c1ccc(F)c([N+](=O)[O-])c1`, the activity, negative = cell killing [1, 4] is reported as -29.6%, the Potency ([1]; tumour line A) is reported as 20 µM (active) and the Potency ([1]; tumour line C) is reported as 14.6 µM (active). The outcome [3] was “inactive”.
In the case of `O=C(NC(=O)c1c(F)cccc1F)Nc1ccc(Cl)c(Oc2ncc(C(F)(F)F)cc2Cl)c1`, the activity, negative = cell killing [1, 4] is reported as -0.522%, the activity, negative = cell killing [1, 5] is reported as -21.9% and the activity, negative = cell killing [1, 6] is reported as -19.8%. For the same compound, the Potency (astro) was “inactive”.
In the case of `ClC1=C(Cl)[C@]2(Cl)[C@@H]3[C@H]4C[C@H]([C@@H]5O[C@H]45)[C@@H]3[C@@]1(Cl)C2(Cl)Cl`, the activity, negative = cell killing [1, 4] is reported as -22%, the Potency ([1]; tumour line A) is reported as 11.2 µM (active) and the Potency (astro) is reported as “inactive”.
`CCN1C[C@]2(COC)[C@H](O)C[C@H](OC)[C@@]34[C@@H]5C[C@@]6(O)[C@H](OC(=O)c7ccccc7)[C@@H]5[C@@](OC(C)=O)([C@@H]([C@H](OC)[C@H]23)[C@@H]14)[C@@H](O)[C@@H]6OC` gave an activity, negative = cell killing [1, 4] of -6.48%, an activity, negative = cell killing [1, 5] of -4.25% and an activity, negative = cell killing [1, 6] of 8.16%. For the same compound, the Potency (astro) was “inactive”.
For `C[C@H]1CC[C@@H]2[C@@H](C)[C@H]3[C@H](C[C@H]4[C@@H]5CC=C6CC(O[C@@H]7O[C@H](CO)[C@H](O)[C@H](O[C@@H]8O[C@H](CO)[C@@H](O)[C@H](O)[C@H]8O)[C@H]7O[C@H]7O[C@@H](C)[C@H](O)[C@@H](O)[C@H]7O)CC[C@]6(C)[C@H]5CC[C@]34C)N2C1` (stereo partly drawn), the activity, negative = cell killing [1, 6] was -1.25%, the Potency ([1]; tumour line B) was 22.4 µM (active) and the Potency (astro) was 22.4 µM (active). For the same compound, the outcome [3] was “inactive”.
In the case of `CN1CCCC(=C(c2cccs2)c2cccs2)C1`, the activity, negative = cell killing [1, 4] is reported as -10.4%, the activity, negative = cell killing [1, 5] is reported as -24.1% and the Potency (astro) is reported as “inactive”.
Compound `C#CC(C)(O)CC` (stereo not drawn) has an activity, negative = cell killing [1, 4] of -22.2%, an activity, negative = cell killing [1, 5] of -11.4% and an activity, negative = cell killing [1, 6] of -2.82%. For the same compound, the Potency (astro) was “inactive”.
With `O=C1OC2(c3cc(Br)c(O)cc3Oc3c2cc(Br)c(O)[c]3[Hg])c2ccccc21` (stereo not drawn) the activity, negative = cell killing [1, 8] was -9.78%, the Potency ([1]; tumour line A) was 14.1 µM (active) and the Potency (astro) was “inactive”.
Compound `[2H]C([2H])([2H])[C@H](N)Cc1ccccc1` has an activity, negative = cell killing [1, 4] of -8.74%, an activity, negative = cell killing [1, 5] of -8.54% and an activity, negative = cell killing [1, 6] of -22.7%. The Potency (astro) was “inactive”.
With `C[C@H]1CCC[C@H](O)CCCCCc2cc(O)cc(O)c2C(=O)O1` the activity, negative = cell killing [1, 6] was 1.42%, the Potency ([1]; tumour line A) was 12.6 µM (active) and the Potency ([1]; tumour line D) was 35.5 µM (active). The Potency (astro) was “inactive” and the max response [2] was -2.32%.
Compound `CC[C@H]1[C@@H]2C[C@H]3[C@@H]4N(C)c5ccccc5[C@]45C[C@@H](C2[C@H]5O)N3[C@@H]1O` (stereo partly drawn) has an activity, negative = cell killing [1, 8] of 5.4%, an activity, negative = cell killing [1, 7] of 2.75% and an activity, negative = cell killing ([1]; at 21.2 µM (top of the series), tumour line D) of 6.31%. For the same compound, the Potency (astro) was “inactive”.
`O=C1CN(O)C(c2ccccc2)=c2cc(Cl)ccc2=N1` showed an activity, negative = cell killing [1, 4] of -13.2%, an activity, negative = cell killing [1, 5] of -10.4% and an activity, negative = cell killing [1, 6] of -13.2%. For the same compound, the Potency (astro) was “inactive”.
In the case of `C[C@@H]([C@H](O)c1ccccc1)N(C)C`, the activity, negative = cell killing [1, 4] is reported as -6.97%, the activity, negative = cell killing [1, 5] is reported as -5.32% and the Potency (astro) is reported as “inactive”.
`C=CCN=C=S` showed an activity, negative = cell killing [1, 4] of -6.51%, an activity, negative = cell killing [1, 5] of -10.4% and an activity, negative = cell killing [1, 6] of 6.26%. The Potency (astro) was “inactive”, the max response [2] was 3.71% and the outcome [3] was “inactive”.
With `O=[N+]([O-])C(Br)(CO)CO` the activity, negative = cell killing [1, 6] was -7.96%, the Potency ([1]; tumour line A) was 35.5 µM (active) and the Potency (astro) was 22.4 µM (active). For the same compound, the outcome [3] was “inactive”.
Work on `N#CN` yielded an activity, negative = cell killing [1, 4] of -13.5%, an activity, negative = cell killing [1, 5] of -4.31% and an activity, negative = cell killing [1, 6] of -5.37%. The Potency (astro) was “inactive”, the max response [2] was 6.95% and the outcome [3] was “inactive”.
